BoNT A protease: BoNT A light chain protease inhibition | AID 588499 | 360,000 compounds, 0.17% hits | multiplex microsphere protease substrate cleavage, flow cytometry | inhibition, % at 10 µM; also: plate controls were buffer without enzyme for full effect and enzyme alone for no effect
Anthrax LF inh2: anthrax lethal factor protease inhibition. 360,000 compounds, 0.12% hits. inhibition, % at 10 µM. multiplex microsphere protease cleavage assay, LF. P15917; also: plate controls were buffer without enzyme for full effect and enzyme alone for no effect
Target sequence (P15917 whole entry, looked up): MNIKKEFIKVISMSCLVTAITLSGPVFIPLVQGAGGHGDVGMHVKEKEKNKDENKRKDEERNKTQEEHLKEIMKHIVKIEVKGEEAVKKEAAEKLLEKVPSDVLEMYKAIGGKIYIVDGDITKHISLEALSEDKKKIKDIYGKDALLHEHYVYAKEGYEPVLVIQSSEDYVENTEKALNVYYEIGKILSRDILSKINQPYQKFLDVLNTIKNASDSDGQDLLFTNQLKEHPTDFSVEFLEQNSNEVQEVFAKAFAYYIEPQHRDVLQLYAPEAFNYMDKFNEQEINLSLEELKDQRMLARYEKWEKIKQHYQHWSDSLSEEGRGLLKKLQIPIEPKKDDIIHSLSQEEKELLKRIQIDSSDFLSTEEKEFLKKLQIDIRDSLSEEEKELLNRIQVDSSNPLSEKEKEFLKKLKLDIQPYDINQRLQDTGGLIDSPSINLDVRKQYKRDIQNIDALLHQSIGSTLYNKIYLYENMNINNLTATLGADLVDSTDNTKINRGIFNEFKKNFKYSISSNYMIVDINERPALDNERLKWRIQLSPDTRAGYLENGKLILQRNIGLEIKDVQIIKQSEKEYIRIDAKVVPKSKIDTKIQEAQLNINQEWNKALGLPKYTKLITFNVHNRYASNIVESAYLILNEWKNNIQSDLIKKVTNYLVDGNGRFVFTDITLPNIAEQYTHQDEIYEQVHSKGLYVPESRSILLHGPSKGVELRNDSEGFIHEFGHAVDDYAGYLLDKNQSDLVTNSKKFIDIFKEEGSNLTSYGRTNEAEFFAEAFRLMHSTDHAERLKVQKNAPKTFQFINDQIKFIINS
Autofluor counter: flagged as autofluorescent in microsphere protease counterscreen; compound autofluorescence counterscreen, microsphere flow cytometry; stronger effect = higher value; fluorescence intensity (test concentration not listed); 360,000 compounds, 3.1% hits; in the data active = fluorescence intensity above about 16000; inconclusive = no clear call, values can overlap the other calls
BoNT-F LC inh: inhibitors of Botulinum neurotoxin F light chain protease. Multiplex microsphere protease cleavage assay, flow cytometry. AID 588497. 360,000 compounds, 0.22% hits. inhibition, % at 10 µM; in the data active = inhibition above about 35%, passing the limit was not always enough; inconclusive = no clear call, values can overlap the other calls; also: plate controls were buffer without enzyme for full effect and enzyme alone for no effect
An asterisk follows results filed as active; ? = inconclusive. Compounds with a hit are over-represented: about 3.5% of the library has one in this group of screens. Rule as the data show it, unless noted: active = inhibition above about 30%; inconclusive = no clear call, values can overlap the other calls; inactive = below that.

SMILES	BoNT A protease	Anthrax LF inh2	Autofluor counter	BoNT-F LC inh
CCn1c(CC(=O)Nc2ccccc2C)nnc1SCC(=O)NC1CCCC1	-1	-2	5826	-5
O=C1CCCc2nc(N3CCN(Cc4ccccc4)CC3)ncc21	?	2	17293*	9
O=C(Nc1ccccc1NC(=O)NC1CCCCC1)NC1CCCCC1	?	-2	16874*	-3
CCC(Sc1ncccc1C(=O)OCCN1CCCC1=O)C(=O)NCc1ccco1 (stereo not drawn)	6	-7	20951*	8
CCN(C(=O)COC(=O)c1ccc([N+](=O)[O-])o1)C1CCCCC1	0	-7	8542	-1
Cc1ccc(NC(=O)c2ccc(OCc3c(C)noc3C)cc2)nc1	-40	-11	16600*	-68
Cc1cc(Nc2cnc3ccccc3n2)n(-c2ccccc2)n1	-4	-6	17464*	-12
CCCCN1C(=O)C(CC(=O)NCc2ccco2)CC(C(=O)N(C(C)C)C(C)C)=C1C (stereo not drawn)	0	3	5767	-5
Cc1cc(O)c(C(C[N+](=O)[O-])c2ccc(Cl)cc2Cl)c(=O)o1 (stereo not drawn)	-7	-4	17730*	-8
O=C(Cn1cncn1)c1ccccc1Br	4	27	3816	-7
O=C1NC[C@H](CCCCN2CCN(CC3CCCCC3)C(=O)C2=O)N(CCC2CCCCC2)C1=O	-2	2	4704	-6
CS(=O)(=O)N(CC(=O)N1CCCC1)c1cc(Cl)c(Cl)cc1Cl	3	-2	22315*	2
CC(NC(=O)/C=C/c1ccc(Br)cc1)c1ccccc1 (stereo not drawn)	0	-1	1977	-6
C=CCC(C(=O)OC)(C(=O)OC)c1ccc([N+](=O)[O-])cc1[N+](=O)[O-]	-1	-4	3779	0
Cc1cc2c3c(c1)C1(C(=O)N3C(C)(C)CC2C)C(C#N)=C(N)Oc2n[nH]c(C)c21 (stereo not drawn)	?	2	21117*	1
CC1(C)OC(=O)C2=C(C[C@@H](CCc3ccccc3)O[C@H]2CCc2cccc(Cl)c2)O1	0	2	5802	15
O=C(c1ccco1)N1CCCSC1=Nc1ccccc1	-1	-2	21959*	-3
Cc1onc(-c2ccccc2Cl)c1C(=O)O/N=C(\N)c1ccccc1	-40	-8	16593*	-63
CCCn1c(SCC(=O)NC(C)(C)C)nnc1-c1ccco1	1	-7	4753	-10
C=CCn1c(NCc2ccccc2)nc2ccccc21	1	-7	6295	3
Cc1nc(SCc2nc3ccc(C(F)(F)F)cc3[nH]2)c2oc3ccccc3c2n1	-1	2	3561	-3
COc1ccc(CNc2oc(COc3ccccc3)nc2C#N)cc1	1	-10	9489	3
O=C(CN1CCN(S(=O)(=O)N2CCCCC2)CC1)Nc1cc(Cl)ccc1Cl	-3	0	3209	-15
Cc1nc2sccn2c(=O)c1S(=O)(=O)Nc1ccc(N2CCN(S(C)(=O)=O)CC2)cc1	1	-2	4971	-6
NC(=O)c1ccc(NC(=O)c2ccc(CN3CCOCC3)cc2)cc1	0	3	9789	-1
SMILES	BoNT A protease	Anthrax LF inh2	Autofluor counter	BoNT-F LC inh
COCCn1c(SCC(=O)N(C(C)C)C(C)C)nnc1-c1cc2ccccc2cc1O	?	-3	23496*	-3
O=C(O)CCN=CC1=C(O)CC(c2ccccc2)CC1=O (stereo not drawn)	0	-2	3871	-3
C=CCn1c(SCc2csc(C)n2)nc2sc3c(c2c1=O)CCCC3	-1	0	4287	-15
COC(=O)c1ccc(NC(=O)CN2CCC(NC(=O)c3ccccc3F)CC2)cc1	-1	3	3489	-9
C=CCNc1ncnc2c1ncn2[C@H]1CN(CCOC)C[C@@H](CO)O1	0	-1	3384	2
O=C(CCS(=O)(=O)c1ccc(Br)s1)NCc1ccc2c(c1)OCO2	?	0	22950*	1
O=C(NC(=S)Nc1ccccc1N1CCCCC1)c1ccc(-c2cccc([N+](=O)[O-])c2)o1	0	4	5768	-5
Cn1c2ccc(F)cc2c2ncn(CCCN(CCO)CCO)c(=O)c21	-2	-4	21356*	-1
COc1ccc(/C=C(\NC(=O)c2ccccc2)C(=O)NCCN2CCOCC2)cc1	-3	-2	3303	-18
CCN1C(c2ccccc2)=C(c2ccccc2)S/C1=C/C=C1\SC(=S)N(C)C1=O	141*	41*	2608	-37
CS(=O)(=O)N(CC(=O)N1CCCC1)c1ccc2c(c1)OCCO2	5	1	21840*	4
CN(C)c1nc2n(c(=O)n1)C(C#N)CS2 (stereo not drawn)	0	2	16338*	-2
CCN(CC(=O)Nc1c(F)cccc1F)C(=O)c1ccc2ncsc2c1	-181	-42	49356*	-311
Cc1ccc(-c2ccccc2NC(=O)CS(=O)CC(=O)Nc2ccc(C)c(Cl)c2)o1 (stereo not drawn)	3	0	5567	7
COc1ccc(Cl)cc1NC(=O)CN(C)C(=O)CCNC(=O)c1ccccc1OC	2	5	4005	11
Cc1ccc(S(=O)(=O)N(CC(=O)N2CCOCC2)C2CCCCC2)cc1	?	-3	23611*	-6
O=C1c2ccccc2C(=O)c2c([N+](=O)[O-])ccc(O)c21	1	6	3556	?
CN(CCCNC(=O)C1CCC(=O)N1Cc1ccc(F)cc1)c1ccccc1 (stereo not drawn)	13	22	4957	11
CC1(C(=O)NC2CCCC2)CCC(=O)N1Cc1cccs1 (stereo not drawn)	?	-4	22707*	-4
CCOC(=O)c1sc(-c2ccccc2)cc1NC(=O)Nc1ccccc1	4	0	2659	2
CCn1c(NC(=O)c2ccc(COc3ccc(C)cc3[N+](=O)[O-])o2)nc2ccccc21	2	-1	22323*	1
Cc1ccc(NC(=O)Cn2cccc2)c(Br)c1	-1	-2	23334*	-2
Cc1ccc(NC(=O)N/C=C/c2ccco2)cc1C	?	2	21513*	-2
Cc1occc1C(=O)N/N=C/c1c[nH]c2ccccc12	-1	-8	22938*	-5
CCCCn1c(=O)[nH]c(=O)c2c1nc(-c1ccccc1OC(F)F)n2C	1	6	3747	12
SMILES	BoNT A protease	Anthrax LF inh2	Autofluor counter	BoNT-F LC inh
CCOC(=O)c1oc2cccc(O)c2c1CN(Cc1ccccc1)C(C)=O	?	1	20279*	0
CN(CCO)c1cccc2c1S(=O)(=O)N[C@H](Cc1ccccc1)CO2	0	0	5352	1
O=C(c1ccco1)N(Cc1ccco1)Cc1cc2ccccc2[nH]c1=O	0	-1	5847	5
CCOC(=O)Cc1csc(NC(=O)c2ccoc2C)n1	-2	-1	23823*	-1
CC(OC(=O)Cn1[nH]c(=O)c2ccccc2c1=O)C(=O)Nc1cccc(Cl)c1 (stereo not drawn)	-2	-5	5212	?
Cc1ccc(OCCNc2ccc(S(=O)(=O)N3CCCC3)cn2)cc1	-4	?	7214	-7
CSc1nc2ccc(Nc3nc(N4CCOCC4)nc(N4CCOCC4)n3)cc2s1	-1	-3	23477*	-1
Cc1cc(C(=O)C(C)OC(=O)c2cnccn2)c(C)n1-c1ccccc1 (stereo not drawn)	0	0	5442	-13
COc1ccc(/C=N/NC(=O)CSCC(=O)Nc2ccccc2)cc1OC	?	-14	19130*	12
COCCn1c(Cc2ccccc2)nnc1SCC(=O)NC(C)(C)C	0	-3	8229	6
COc1ccc(NC(=O)c2oc3ccccc3c2NC(=O)c2ccco2)c(OC)c1	-2	-1	23875*	-4
O=C(COC(=O)/C=C/c1cccc(C(F)(F)F)c1)NCCN1C(=O)CSC1=O	0	-1	2826	-5
